About 4,300 (8.3%) of roughly 52,000 compounds were called active. The sample holds actives, similar compounds and a random draw of the others, so the mix is not that of the screen. Cut-off read from the data, not from the text of the source: active = survival mostly below about 52% (no sharp cut-off); inactive = mostly above about 56%.

In this assay the test system is DeltatarO mutant. The experiment in a line: growth inhibition of S. aureus wild type versus tarO mutant, primary screen, teichoic acid synthesis inhibitors, RN4220, OD600 (AID 463173). The settings on record: OD600, 18 h, stronger effect = lower value, screened at 18.75 µg/mL (by protocol).
`COc1ccccc1NC(=O)c1cc2c(-c3ccccc3)nn(-c3ccccc3)c2s1`: the survival was 89% (inactive).
Next, `CCCSc1oc(-c2ccco2)nc1S(=O)(=O)c1ccc(Br)cc1`: 55% (inactive); `CCOC(=O)c1[nH]c(C)c(CCC(=O)Nc2cc(Cl)ccc2C)c1C`: 73% (inactive).
Next, `COc1cccc(NC(=O)N(Cc2nc3ccccc3c(=O)[nH]2)C2CCCCC2)c1`: 83% (inactive).
Next, `Cc1cc2c(cc1S(=O)(=O)NCc1ccccc1)OCC(=O)N2`: 91% (inactive); `CC(=O)c1cccc(Nc2cc(C)nc3nc(-c4ccccc4C)nn23)c1`: 90% (inactive); `Cc1nn(-c2ccccc2)c2sc(C(=O)Nc3ccccc3Br)cc12`: 9% (active).
For the compound `COc1ccc(C(=O)CN2CCN(S(=O)(=O)c3ccc(C(C)C)cc3)CC2)cc1`, the survival is 81% (inactive).
Next, `Cc1cccc(NC(=O)CSc2nc3c([nH]c4ccccc43)c(=O)n2-c2ccc(F)cc2)c1C`: 49% (inactive); `CCOc1ccc(C(=O)NCCc2sc(-c3ccc(C)cc3)nc2C)cc1`: -1% (active).
With `CCN(C(=O)CCc1nc(-c2ccc(C)cc2)no1)c1cccc(C(F)(F)F)c1`, the survival was -5% (active).
For the compound `Cn1cc(C(=O)NCc2ccccc2)c(=O)c2cc(S(=O)(=O)N3CCCCCC3)ccc21`, the survival is 118% (inactive).
`O=C(Nc1ccc(F)c(F)c1)C(c1ccccc1)N1Cc2ccccc2C1=O` (stereo unspecified): the survival is 102% (inactive).
As to `CCN(CC)C(=O)COc1ccc2ccc(=O)oc2c1`, the survival is 84% (inactive).
Next, `CCc1cccc(NC(=O)c2cc(-c3ccccc3)n[nH]2)c1`: 90% (inactive); `CCOC(=O)N1CCN(C(=O)c2cnn3c(C(F)(F)F)cc(-c4cccc(OC)c4)nc23)CC1`: 68% (inactive); `CCN(Cc1ccccc1)Cc1c(O)ccc2oc(C)c(C(=O)Nc3ccc(C)cc3C)c12`: 33% (active).
Next, `CC(C)NC(=O)c1ccc2c(c1)nc1n2CCCCC1`: 91% (inactive); `Cc1ccc(NC(=O)CC(c2ccc(F)cc2)N2Cc3ccccc3C2=O)cc1C` (stereo unspecified): 74% (inactive).
For `COc1cccc2c(=O)cc(C)[nH]c12`, the survival is 88% (inactive).
For `Cc1cc(C)cc(NC(=O)C(Cc2ccccc2)NS(=O)(=O)c2ccc3c(c2)CCC(=O)N3)c1` (stereo unspecified), the survival was 77% (inactive).
In the case of `COc1cccc(OCc2nc3ccccc3n2CCOc2ccccc2)c1`, the survival is 35% (active).
Next, `Cc1cc(SCC(=O)NCc2ccc(Cl)cc2)nc(=O)[nH]1`: 86% (inactive); `COc1ccc(N(CC(=O)Nc2cc(OC)cc(OC)c2)S(=O)(=O)c2c(C)noc2C)cc1`: 45% (active).
Next, `Cc1ccc(CCNC(=O)NCc2noc3ccccc23)cc1`: 102% (inactive).
For the compound `COc1cccc(C(=O)Nc2ccc(C(=O)OCc3cc(=O)n4cc(C)sc4n3)cc2)c1`, the survival was 66% (inactive).
Next, `CC(=O)c1cc(-c2ccc(F)cc2)n(CCC(=O)NCc2ccc(C)cc2)c1C`: 73% (inactive).
For `Cc1cccc(Cn2c(-c3cccs3)nc3ccccc32)c1`, the survival was 2% (active).
Next, `CC(C)c1ccc(CNc2n[nH]c(-c3ccco3)n2)cc1`: 80% (inactive); `CCCN(C(=O)Cn1c(=O)oc2cc(Cl)ccc21)c1ccc(C(C)C)cc1`: 15% (active).
Next, `CCOC(=O)C(C)NC(=O)c1cc2c(=O)[nH]c3ccc(C)cc3c2s1` (stereo unspecified): 57% (inactive); `CCOC(=O)c1c(C)[nH]c(CCC(=O)NCc2cccc(C)c2)c1C`: 70% (inactive); `CC(CCc1ccccc1)NC(=O)CSc1n[nH]c(-c2ccccc2Cl)n1` (stereo unspecified): 54% (inactive).
Next, `Cc1ccc(NC(=O)c2nc[nH]c2C(=O)N2CCCCC2)c(C(=O)c2ccccc2)c1`: 82% (inactive).
For `CCC(=O)N1CCc2cc(Br)cc(S(=O)(=O)N3CCC(C(=O)Nc4ccccc4CC)CC3)c21`, the survival is 84% (inactive).
On to `Cc1ccc(C)c(NC(=O)CSc2nnc(C)n3c2cc2occc23)c1`, for which the survival was 66% (inactive).
Next, `Oc1ccc(N=Cc2ccccc2O)cc1`: 109% (inactive); `Cc1ccc(CN2C(=O)CN(C3CCC(C)CC3)C(=O)C2c2ccc(F)cc2)cc1` (stereo unspecified): 91% (inactive); `Cc1oc2c(c1C(=O)Nc1ccc(OC(F)(F)F)cc1)C1=NCCN1C=N2`: 80% (inactive).
Next, `O=C(O)CCn1cnc2sc3c(c2c1=O)CCCC3`: 105% (inactive); `CCOC(=O)c1cc2oc(C)cc2n1CCCN1C(=O)c2ccccc2C1=O`: 0% (active).
Next, `CCOCCc1nn2c(=O)cc(COC(=O)c3ccc(NC(=O)C(C)(C)C)cc3)nc2s1`: 83% (inactive); `O=c1c2c3c(sc2nnn1Cc1ccc(Br)cc1)CCCC3`: 37% (active); `O=C1CN(C(=O)Cc2ccccc2)C(c2ccc(F)cc2)c2cc(Br)ccc2N1` (stereo unspecified): 61% (inactive).
For the compound `COc1ccc(-n2cc(C(=O)NCc3ccccc3)c3ccccc3c2=O)cc1`, the survival was 61% (inactive).
Consider `CCn1cc(C(=O)NCCc2ccccc2)c(=O)c2cc(S(=O)(=O)N3CCc4ccccc4C3)ccc21`, for which the survival was 67% (inactive).
For `Cc1ccc2c(=O)c(C(=O)c3ccc(F)cc3)cn(CC(=O)Nc3ccc4c(c3)OCCO4)c2n1`, the survival was 77% (inactive).
Next, `CC(C)c1ccc(-c2noc(C3CCCN(C(=O)Cc4cccs4)C3)n2)cc1` (stereo unspecified): 40% (active); `Cc1ccsc1CCN1C(=O)N(c2ccccc2)C(=O)C1CC(=O)Nc1ccc(F)cc1` (stereo unspecified): 114% (inactive); `CC(C)c1ccc(OCC(=O)Nc2c(C(=O)c3ccc(F)cc3)oc3ccccc23)cc1`: 65% (active).
Take `CCN(Cc1ccccc1)C(=O)Cn1c(=O)n(Cc2ccccc2)c(=O)c2c1c1cc(OC)ccc1n2C`: the survival was 59% (inactive).
Consider `Cc1ccn2cc(-c3ccc(C)c(NS(=O)(=O)c4ccc(Cl)cc4)c3)nc2c1`, for which the survival is 43% (active).
In the case of `Cc1cc(-c2nc3ncccc3o2)ccc1NC(=O)COc1cc(C)c(Cl)c(C)c1`, the survival is 65% (inactive).
As for `CC(=O)N(Cc1cccnc1)c1nc2ccc(F)cc2s1`, the survival is 81% (inactive).
With `Cc1ccc(NS(=O)(=O)c2ccc3c4c(cccc24)C(=O)N3)c(C)c1`, the survival is 58% (inactive).
Consider `COc1ccc(C(=O)N2CC(C)CC(C)C2)cc1` (stereo unspecified), for which the survival was 98% (inactive).
Next, `COc1cc(C(=O)N2CCC(c3nc4ccccc4o3)CC2)cc(OC)c1OC`: 91% (inactive); `CCOc1ccc(-c2nc(Cn3ccn4nc(-c5ccc(OCC)c(Cl)c5)cc4c3=O)c(C)o2)cc1`: 96% (inactive); `COc1ccc2[nH]cc(CCN=C(NC(=O)c3ccccc3F)Nc3nc(C)cc(C)n3)c2c1`: 99% (inactive).
Next, `Cc1ccc(OCCn2c(CNc3ccccc3C)nc3ccccc32)cc1`: 42% (active); `Fc1ccc(NCc2nc3ccccc3n2CCOc2ccccc2Cl)cc1`: 91% (inactive); `COc1ccc(CNC(=O)c2c(O)nc3cc(C)ccn3c2=O)cc1`: 78% (inactive).
As for `COC(=O)c1cc2sc(Cl)cc2n1CC(=O)Nc1cc(OC)cc(OC)c1`, the survival was 84% (inactive).
Next, `CCn1c(=O)c2sccc2n2c(CCC(=O)Nc3ccc(OC)cc3OC)nnc12`: 82% (inactive).
As to `COC(=O)c1c(-c2ccc(Cl)cc2)noc1N1CCN(c2ccc(C(C)=O)cc2)CC1`, the survival is 81% (inactive).
Next, `CC1CCc2onc(C(=O)Nc3ccc(Cl)cc3)c2C1` (stereo unspecified): 75% (inactive); `CC1CCCCC1NC(=O)CSc1nccc(=O)[nH]1` (stereo unspecified): 69% (inactive); `COc1ccc(NC(=O)CSc2nc3ccccc3[nH]2)cc1`: 70% (inactive).
As for `Cc1cc(N2CCCCC2)nc2ccc(NC(=O)c3cccc(F)c3)cc12`, the survival is 83% (inactive).
Next, `Cc1ccc(NC(=O)CN2C(=O)C(C)(C)c3ccccc32)cc1`: 78% (inactive).
As to `COc1cccc(-c2nc(S(=O)(=O)c3ccccc3)c(NCc3ccccc3)o2)c1`, the survival was 61% (inactive).
As for `Cc1c(CN2CCOCC2)c(=O)n(-c2ccccc2)n1C`, the survival was 87% (inactive).
Next, `CCn1c2ccccc2c2cc(C3C(C#N)=C(N)Oc4n[nH]c(C(C)C)c43)ccc21` (stereo unspecified): 3% (active); `O=C1CC(c2ccccc2)Cc2[nH]c(=O)c(-c3nc(-c4ccc(F)cc4)cs3)cc21` (stereo unspecified): 154% (inactive); `CCOC(=O)c1cc2c(=O)n3ccccc3nc2n(CC(C)C)c1=NC(=O)C(C)Oc1ccccc1` (stereo unspecified): 165% (inactive).
With `COc1ccc(Nc2ncnc3sc4c(c23)CCCC4)cc1`, the survival is 69% (inactive).
Next, `CCc1nnc(NC(=O)CSc2nc3c([nH]c4ccccc43)c(=O)n2-c2ccc(F)cc2)s1`: 84% (inactive).
In the case of `CCSc1ncc(Cl)c(C(=O)Nc2nnc(CC)s2)n1`, the survival was 72% (inactive).
As to `CCc1ccc(-c2nc(CN3CCCC(C(=O)N4CCN(c5cc(Cl)ccc5C)CC4)C3)c(C)o2)cc1` (stereo unspecified), the survival is 70% (inactive).
With `COc1cc(NC(=O)C2CCN(c3nnc(C)c4c(C)n(-c5ccccc5)nc34)CC2)cc(OC)c1`, the survival is 87% (inactive).
Take `CC(C)c1ccc2oc(-c3ccc(Cl)c(NC(=O)Cc4ccccc4)c3)nc2c1`: the survival was 116% (inactive).
Next, `CSc1nc(Nc2ccc(F)cc2)cc(-c2ccccc2)n1`: -5% (active); `Cc1cc(C)c(OCCOCCn2c(-c3ccc(Cl)cc3)nc3ccccc3c2=O)c(C)c1`: 43% (active); `Cc1cccc(NC(=O)N2CCC(CN3CCc4ccccc4C3)CC2)c1C`: -2% (active).
Next, `COCC(=O)N1CCC(n2nnc3cc(F)ccc32)CC1`: 53% (inactive); `Cc1cccc(N2CCN(C(=O)c3cc4c(=O)oc5ccccc5c4s3)CC2)c1C`: 66% (inactive).
Next, `COc1cccc(C(C(=O)NCc2ccco2)N(C(=O)Cn2nnc3ccccc32)C2CC2)c1OC` (stereo unspecified): 107% (inactive).
Consider `Cc1ccc(C(c2sc3nc(-c4ccco4)nn3c2O)N2CCN(Cc3ccccc3)CC2)cc1` (stereo unspecified), for which the survival is 112% (inactive).
Next, `Cc1ccc(CNC(=O)CSc2c(C(C)C)cnc3c2c(=O)n(C)c(=O)n3C)cc1`: 85% (inactive); `CC(=O)N1c2ccc(S(=O)(=O)NCCC(=O)Nc3ccc(Br)c(C)c3)cc2CC1C` (stereo unspecified): 90% (inactive).
As for `O=C(NCc1ccc(F)cc1)C1CCN(c2ncnc3c2nc2n3CCCCC2)CC1`, the survival is 86% (inactive).

The values above are taken from PubChem BioAssay AID463173 (ICCB-Longwood Screening Facility, Harvard Medical School, 2010).
